Calls of active or inactive are those of the source. The call rests on the fitted dose curve; in most records, active means well fitted curve in the direction sought with a large enough effect; inactive means no such curve, though single readings can be large or run the other way.
Experiment: qHTS profiling of inhibitors of Plasmodium falciparum (3D7) proliferation (acoustic dispense)
Conditions: P. falciparum 3D7 in erythrocytes, SYBR Green, 72 h; series mostly up to 49.8 µM

outcome, inactive:
CN[C@@H]1C[C@H]2O[C@@](C)([C@H]1OC)n1c3ccccc3c3c4c(c5c6ccccc6n2c5c31)C(=O)N[C@H]4O, COc1cc([C@@H]2c3cc4c(cc3[C@@H](O[C@@H]3O[C@@H]5CO[C@@H](c6cccs6)O[C@@H]5[C@H](O)[C@@H]3O)[C@H]3COC(=O)[C@H]23)OCO4)cc(OC)c1O, Cn1c2ccccc2c2c3c(c4c5ccccc5n(CCC#N)c4c21)CNC3=O, COc1ccc2cc3[n+](cc2c1OC)CCc1cc2c(cc1-3)OCO2, CO[C@@H]1C(N(C)C(=O)c2ccccc2)C[C@H]2O[C@]1(C)n1c3ccccc3c3c4c(c5c6ccccc6n2c5c31)C(=O)NC4=O (stereo not given in full), COc1ccc(-c2cc3c(C)nc(N)nc3n(C3CCC(OCCO)CC3)c2=O)cn1 (stereo not given), O[C@H](c1cc(C(F)(F)F)nc2c(C(F)(F)F)cccc12)[C@H]1CCCCN1, O=C1c2ccccc2-[n+]2ccc3c([nH]c4ccccc43)c21, COc1ncc(-c2ccc3nccc(-c4ccnnc4)c3c2)cc1NS(=O)(=O)c1ccc(F)cc1F, C[C@@H](Oc1ccc2[nH]nc(C=Cc3cnn(CCO)c3)c2c1)c1c(Cl)cncc1Cl, CN([C@@H](Cc1ccc(OS(=O)(=O)c2cccc3cnccc23)cc1)C(=O)N1CCN(c2ccccc2)CC1)S(=O)(=O)c1cccc2cnccc12, Nc1cccc(-c2csc(NC(=O)CCCCCCC(=O)NO)n2)c1, O=C1NC(=O)C(=Cc2ccc3nccc(-c4ccncc4)c3c2)S1, C[C@@H]1CCC2[C@@H](C)[C@@H](O)O[C@@H]3O[C@@]4(C)CC[C@@H]1[C@@]23OO4 (stereo not given in full), C[C@H]1[C@@H](OC(=O)CCC(=O)O)O[C@@H]2O[C@@]3(C)CC[C@@H]4[C@H](C)CC[C@@H]1[C@@]24OO3, CC[C@]1(O)C[C@H]2CN(CCC3=c4ccccc4=N[C]3[C@@](C(=O)OC)(c3cc4c(cc3OC)N(C)[C@H]3[C@@](O)(C(N)=O)[C@H](O)[C@]5(CC)C=CCN6CC[C@]43[C@@H]65)C2)C1, CC[C@H]1OC(=O)[C@H](C)[C@@H](O[C@H]2C[C@@](C)(OC)[C@@H](O)[C@H](C)O2)[C@H](C)[C@@H](O[C@@H]2O[C@H](C)C[C@H](N(C)C)[C@@H]2O)[C@](C)(O)C[C@@H](C)CN(C)[C@H](C)[C@@H](O)[C@]1(C)O, Cc1ccc([N+](=O)[O-])cc1S(=O)(=O)N(C)N=Cc1cnc2ccc(Br)cn12, COc1cc2c(Oc3ccc(NC(=O)C4(C(=O)Nc5ccc(F)cc5)CC4)cc3F)ccnc2cc1OCCCN1CCOCC1, COc1ccc(-c2nc(N3CCOCC3)c3sc(CN(C)c4ncc(C(=O)NO)cn4)cc3n2)cn1, CN(C)c1ccc(C(=C2C=CC(=[N+](C)C)C=C2)c2ccc(N(C)C)cc2)cc1, Clc1ccc2c(N3CCN(CCCN4CCN(c5ccnc6cc(Cl)ccc56)CC4)CC3)ccnc2c1, CCN(CC)CCCC(C)Nc1ccnc2cc(Cl)ccc12 (stereo not given), FC(F)c1nc2ccccc2n1-c1nc(N2CCOCC2)nc(N2CCOCC2)n1, CCNC(=O)c1noc(-c2cc(C(C)C)c(O)cc2O)c1-c1ccc(CN2CCOCC2)cc1, Cn1c(=O)n(-c2ccc(C(C)(C)C#N)cc2)c2c3cc(-c4cnc5ccccc5c4)ccc3ncc21, CC[C@@]1(O)C[C@H](O[C@H]2C[C@H](N(C)C)[C@H](O[C@H]3C[C@H](O)[C@H](O[C@H]4CCC(=O)[C@H](C)O4)[C@H](C)O3)[C@H](C)O2)c2c(cc3c(c2O)C(=O)c2c(O)cccc2C3=O)[C@@H]1C(=O)OC, CC(C=CC(=O)NO)=C[C@@H](C)C(=O)c1ccc(N(C)C)cc1, CCOC(=O)[C@H](CCc1ccccc1)N[C@H]1CS[C@H](c2cccs2)CN(CC(=O)O)C1=O, Cc1nc2c(C#N)cccc2n1-c1ccc(C(=O)NC2CC2)s1, c1cncc(CN2CCC(n3ncc4c(N5CCOCC5)nc(-c5ccc6[nH]ccc6c5)nc43)CC2)c1, CS[C@H]1SC[C@@H]2C(=O)N(C)[C@H](C(C)C)C(=O)OC[C@H](NC(=O)c3cnc4ccccc4n3)C(=O)N[C@H](C)C(=O)N(C)[C@@H]1C(=O)N(C)[C@H](C(C)C)C(=O)OC[C@H](NC(=O)c1cnc3ccccc3n1)C(=O)N[C@H](C)C(=O)N2C, Cn1cnc(=N)c2[nH]cnc21

Activity change, inactive:
CC(Sc1nc2ccccc2[nH]1)C(=O)NN=Cc1cc(Br)ccc1O (stereo not given) 28.2% [at 4.15 µM], CCCCCCOC(=O)C1(O)CC2OC1(C)n1c3ccccc3c3c4c(c5c6ccccc6n2c5c31)C(=O)NC4 (stereo not given) 34.6% [at 1.88 µM]
